Assay results reported in PubChem BioAssay (NCI).
This is part of a sample that, as a whole, favours compounds with a hit. Of some 79,000 tested, about 15% had one in any assay. A number with no mark means an inactive call. Activity calls are given as the source filed them. No stated cut-off is given here; in the data, active means growth inhibition above about 70%; inactive means the rest.

Legend:
[1] = NCI Yeast Anticancer Drug Screen. Data for the rad50 strain (AID 155);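 further: 0% = growth of vehicle-only cultures of the same strain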; conditions: S. cerevisiae rad50 strain growth inhibition; at 50.0 µM; stronger effect = higher value
In short: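 Yeast carrying a defined DNA repair defect were exposed to test compounds, and growth was compared with vehicle-treated controls to give percent inhibition.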

[2] = NCI Yeast Anticancer Drug Screen. Data for the mec2-1 strain (AID 157); conditions: S. cerevisiae mec2-1 strain, at 50.0 µM, stronger effect = higher value
In short: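 Using mec2-1 yeast: add compound, measure growth, express inhibition versus vehicle-treated cultures.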

[3] = NCI Yeast Anticancer Drug Screen. Data for the sgs1 mgt1 strain (AID 161);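 further: 0% = growth of cultures given vehicle only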; conditions: S. cerevisiae sgs1 mgt1 strain, at 50.0 µM, stronger effect = higher value
In short: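 This yeast growth screen uses a strain with defined DNA-repair lesions; compound-treated growth is compared with vehicle-treated growth.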

[4] = NCI Yeast Anticancer Drug Screen. Data for the cln2 rad14 strain (AID 165);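 further: 0% = growth equal to vehicle treated cultures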; conditions: S. cerevisiae cln2 rad14 strain, at 50.0 µM, stronger effect = higher value
In short: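 Yeast strain cln2 rad14, bearing defects in cell cycle control and DNA repair, serves as the test system; values reflect growth inhibition compared with vehicle.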

[5] = NCI Yeast Anticancer Drug Screen. Data for the bub3 strain (AID 167); conditions: S. cerevisiae bub3 mutant strain, at 50.0 µM, stronger effect = higher value
In short: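 Compounds were applied to a genetically altered yeast strain carrying a cell-cycle control defect. Growth inhibition was scored against vehicle-treated controls.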

[6] = NCI Yeast Anticancer Drug Screen. Data for the mlh1 rad18 strain (AID 175); conditions: S. cerevisiae mlh1 rad18 strain growth inhibition; at 50.0 µM; stronger effect = higher value
In short: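 Steps: expose repair-defective yeast to compound; measure growth; express inhibition against vehicle-treated controls.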

## CC1OC(c2ccc3c(c2O)C(=O)C2=C(C3=O)C3(O)C(=O)CC(C)(O)CC3(O)C=C2)CC(O)C1O (stereo unspecified)
[1]
  growth inhibition: -19.2%
[2]
  growth inhibition: -23.1%
[3]
  growth inhibition: -19.4%
[4]
  growth inhibition: -8.1%
[5]
  growth inhibition: -21.8%
[6]
  growth inhibition: -5.5%

## C/C(N=NC(=S)N1CCC(C)CC1)=C1\C=CC=CN1O
[1]
  growth inhibition: 97.3% (active)
[2]
  growth inhibition: 91.5% (active)
[3]
  growth inhibition: 95.9% (active)
[4]
  growth inhibition: 87.2% (active)
[5]
  growth inhibition: 48%
[6]
  growth inhibition: 98.3% (active)

## OC(CC1CCCCN1)c1ccc2c(c1)oc1ccccc12 (stereo unspecified)
[1]
  growth inhibition: 71.7% (active)
[2]
  growth inhibition: 56.9%
[3]
  growth inhibition: 62.2%
[4]
  growth inhibition: 56.2%
[5]
  growth inhibition: 73.8% (active)
[6]
  growth inhibition: 75.6% (active)

## CCCCCOc1ccc(C2=C(c3ccccc3)C(=O)C(c3ccccc3)=C2c2ccccc2)cc1
[1]
  growth inhibition: 40.4%
[2]
  growth inhibition: 12.3%
[3]
  growth inhibition: 33.5%
[4]
  growth inhibition: 26.9%
[5]
  growth inhibition: -3.15%
[6]
  growth inhibition: 23.4%

## O=[N+]([O-])c1ccc2c(c1)Sc1ccccc1N2CCCCCl
[1]
  growth inhibition: -24%
[2]
  growth inhibition: -15.8%
[3]
  growth inhibition: -49.2%
[4]
  growth inhibition: -7.25%
[5]
  growth inhibition: -1.8%
[6]
  growth inhibition: -23.2%

## C[C@]12C(=O)OC[C@H](c3ccccc3)N1C(=O)N(Cc1ccccc1)[C@@H]2CO
[1]
  growth inhibition: -27.8%
[2]
  growth inhibition: -26.1%
[3]
  growth inhibition: -17.6%
[4]
  growth inhibition: 1.6%
[5]
  growth inhibition: 17.1%
[6]
  growth inhibition: -9.5%

## Cc1cc(C)c(/C=C/c2c(C)cc(C)cc2C)c(C)c1
[1]
  growth inhibition: 9.25%
[2]
  growth inhibition: -12.9%
[3]
  growth inhibition: 4.2%
[4]
  growth inhibition: -26.4%
[5]
  growth inhibition: -4.45%
[6]
  growth inhibition: -0.5%

## C=CCCC(=O)OC(C)(C)C
[1]
  growth inhibition: 16.8%
[2]
  growth inhibition: -15.4%
[3]
  growth inhibition: 21.4%
[4]
  growth inhibition: 7.2%
[5]
  growth inhibition: 6.1%
[6]
  growth inhibition: 1.95%

## COc1ccc(NS(=O)c2ccc(Cl)cc2)cc1 (stereo unspecified)
[1]
  growth inhibition: 13%
[2]
  growth inhibition: 12.8%
[3]
  growth inhibition: 28.3%
[4]
  growth inhibition: 8.65%
[5]
  growth inhibition: 11.4%
[6]
  growth inhibition: 13.9%

## CCOC(=O)c1nnsc1NC(=O)Nc1ccc(Cl)cc1
[1]
  growth inhibition: -5.05%
[2]
  growth inhibition: -21.2%
[3]
  growth inhibition: -3.4%
[4]
  growth inhibition: -6.55%
[5]
  growth inhibition: -44.9%
[6]
  growth inhibition: 10.6%

## CC1CCN(C(c2ccccc2)c2ccc3ccccc3c2O)CC1 (stereo unspecified)
[1]
  growth inhibition: 51.8%
[2]
  growth inhibition: 42.2%
[3]
  growth inhibition: 55.4%
[4]
  growth inhibition: -6.8%
[5]
  growth inhibition: 33.6%
[6]
  growth inhibition: 75% (active)

## CC1OC(c2ccc(Cl)cc2)OC1C (stereo unspecified)
[1]
  growth inhibition: 16.4%
[2]
  growth inhibition: 20.9%
[3]
  growth inhibition: 10.9%
[4]
  growth inhibition: -31.6%
[5]
  growth inhibition: -5.7%
[6]
  growth inhibition: 10.7%

## NC(=S)N/N=C(\c1ccccc1)c1cccc2ccccc12
[1]
  growth inhibition: 5.1%
[2]
  growth inhibition: 50.7%
[3]
  growth inhibition: 59%
[4]
  growth inhibition: -35.3%
[5]
  growth inhibition: 58.5%
[6]
  growth inhibition: 33.5%

## COC1=C(C#N)C(c2ccccc2)CC(N)=N1 (stereo unspecified)
[1]
  growth inhibition: 1.55%
[2]
  growth inhibition: -11.1%
[3]
  growth inhibition: -10.1%
[4]
  growth inhibition: 2.1%
[5]
  growth inhibition: -1%
[6]
  growth inhibition: 20.4%

## CSc1nc(N)c(N=Nc2ccc(S(=O)(=O)Nc3cc(C)nc(C)n3)cc2)c(=O)[nH]1
[1]
  growth inhibition: 17.4%
[2]
  growth inhibition: 15.6%
[3]
  growth inhibition: -10.6%
[4]
  growth inhibition: -0.2%
[5]
  growth inhibition: 2.1%
[6]
  growth inhibition: -3.3%

## O=C(O)c1cccc(=O)o1
[1]
  growth inhibition: -3.35%
[2]
  growth inhibition: -16.3%
[3]
  growth inhibition: -11.3%
[4]
  growth inhibition: 3.35%
[5]
  growth inhibition: 7.1%
[6]
  growth inhibition: -1.65%

## NCCCn1c2ccccc2c2cnccc21
[1]
  growth inhibition: 7.2%
[2]
  growth inhibition: 4.15%
[3]
  growth inhibition: 2.15%
[4]
  growth inhibition: -6.65%
[5]
  growth inhibition: 1.05%
[6]
  growth inhibition: -20.2%

## COc1cc2c(cc1OC)NC(C)=CC(C)=N2
[1]
  growth inhibition: -14.3%
[2]
  growth inhibition: 5.1%
[3]
  growth inhibition: 0.3%
[4]
  growth inhibition: 25.2%
[5]
  growth inhibition: 25.7%
[6]
  growth inhibition: 15.9%

## O=C(O)COc1ccc([N+](=O)[O-])cc1/C=C1/SC(=S)N(c2ccccc2)C1=O
[1]
  growth inhibition: 14.7%
[2]
  growth inhibition: 10.3%
[3]
  growth inhibition: 18.9%
[4]
  growth inhibition: 2.5%
[5]
  growth inhibition: -1.6%
[6]
  growth inhibition: 11.2%

## Nc1ccc(SCCC(=O)O)cc1
[1]
  growth inhibition: 18.9%
[2]
  growth inhibition: 0.7%
[3]
  growth inhibition: -0.25%
[4]
  growth inhibition: 2.1%
[5]
  growth inhibition: 5.95%
[6]
  growth inhibition: -13.3%

## Brc1ccc(C2NC(c3ccccc3)c3c(ccc4ccccc34)O2)cc1 (stereo unspecified)
[1]
  growth inhibition: 90% (active)
[2]
  growth inhibition: 77.7% (active)
[3]
  growth inhibition: 90.9% (active)
[4]
  growth inhibition: 61.2%
[5]
  growth inhibition: 52.3%
[6]
  growth inhibition: 86.4% (active)
